The structures appear in SMILES notation. The campaign covered roughly 400,000 compounds. About 2,100 (0.53%) were called active. Inconclusive results (about 14%) are left out. How the calls were made is not given here. Only a selection was taken, and actives are over-represented in it overall.

The target of this assay is Ataxin-2 (Homo sapiens) (UniProt Q99700). The assay can be described thus: qHTS for Inhibitors of ATXN expression. Format: functional. Background: In qHTS, concentration-response curves come from the screen itself.
Ataxin-2 (Homo sapiens), sequence (Q99700 whole entry): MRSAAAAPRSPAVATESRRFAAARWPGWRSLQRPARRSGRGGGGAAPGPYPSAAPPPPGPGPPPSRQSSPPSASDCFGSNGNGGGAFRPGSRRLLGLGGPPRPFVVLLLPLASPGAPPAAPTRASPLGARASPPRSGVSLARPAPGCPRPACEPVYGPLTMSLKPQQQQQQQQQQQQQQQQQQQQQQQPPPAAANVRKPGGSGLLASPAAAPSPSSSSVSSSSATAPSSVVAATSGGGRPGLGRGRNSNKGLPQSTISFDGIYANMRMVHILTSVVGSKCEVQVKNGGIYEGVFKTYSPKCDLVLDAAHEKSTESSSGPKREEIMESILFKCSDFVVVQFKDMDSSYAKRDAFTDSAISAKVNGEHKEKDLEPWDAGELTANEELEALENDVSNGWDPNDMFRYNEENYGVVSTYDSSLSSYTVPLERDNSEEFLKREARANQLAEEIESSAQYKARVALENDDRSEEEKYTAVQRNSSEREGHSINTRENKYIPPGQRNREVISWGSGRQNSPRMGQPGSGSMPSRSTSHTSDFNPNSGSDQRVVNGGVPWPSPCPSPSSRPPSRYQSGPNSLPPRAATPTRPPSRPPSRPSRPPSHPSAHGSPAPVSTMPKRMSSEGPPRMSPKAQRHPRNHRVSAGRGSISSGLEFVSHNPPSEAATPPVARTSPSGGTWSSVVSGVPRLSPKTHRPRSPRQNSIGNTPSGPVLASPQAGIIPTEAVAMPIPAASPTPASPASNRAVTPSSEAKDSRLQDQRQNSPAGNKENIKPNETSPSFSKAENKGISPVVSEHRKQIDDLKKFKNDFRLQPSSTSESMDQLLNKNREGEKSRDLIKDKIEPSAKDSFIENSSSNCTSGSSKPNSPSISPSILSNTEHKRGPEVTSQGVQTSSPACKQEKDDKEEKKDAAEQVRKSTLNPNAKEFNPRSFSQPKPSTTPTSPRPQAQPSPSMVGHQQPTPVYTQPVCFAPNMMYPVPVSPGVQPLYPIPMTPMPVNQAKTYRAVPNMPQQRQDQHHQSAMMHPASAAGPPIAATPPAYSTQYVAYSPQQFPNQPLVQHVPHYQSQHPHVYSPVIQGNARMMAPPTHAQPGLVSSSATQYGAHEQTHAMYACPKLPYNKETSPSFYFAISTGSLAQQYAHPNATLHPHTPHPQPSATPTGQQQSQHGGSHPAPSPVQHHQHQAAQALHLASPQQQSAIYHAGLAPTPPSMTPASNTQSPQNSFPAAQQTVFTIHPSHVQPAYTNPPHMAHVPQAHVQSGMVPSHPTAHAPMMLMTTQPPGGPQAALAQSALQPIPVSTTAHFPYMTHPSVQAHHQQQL
Take `COCCCn1c(=N)c(C(=O)NCC2CCCO2)cc2c(=O)n3cc(C)ccc3nc21` (stereo not given): the Potency entry is “inactive”.
Regarding `COc1ccc(/C=C/CN2CCN(CC(C)C)C(CCO)C2)cc1` (stereo not given), the Potency entry is “inactive”.
As to `c1ccc(-c2cc(-c3ccc(N4CCOCC4)cc3)nc3ccccc23)cc1`, the Potency entry was “inactive”.
To `C#CC(=O)N(c1ccc(OC)cc1OC)C(C(=O)NC1CCCC1)c1cccs1` (stereo not given) belongs 2.12 µM (active).
To `CCCCc1ccc(NC(=O)CSc2nc(=O)n(CCN(CC)CC)c3c2CCCC3)cc1` belongs 39.8 µM (active); to `COC(=O)c1c(NC(=O)c2ccc(N(C)S(=O)(=O)c3ccc(C)cc3)cc2)sc2c1CCCC2`, “inactive”.
As for `CCc1cc(=O)oc2c(C)c(O)c(CN3CCCCC3)cc12`, the Potency result is “inactive”.
As for `CC(=O)Oc1ccc2cc(-c3ccccc3)c(=O)oc2c1`, the Potency result was “inactive”.
To `COCC(C)OC(=O)c1c(N)n(CC(C)C)c2nc3ccccc3nc12` (stereo not given) belongs “inactive”; to `COc1cccc(N/C=C/C(=O)c2ccc(Cl)cc2)c1`, “inactive”; to `Cc1nonc1NC(=O)CSc1nc2ccccc2cc1C#N`, “inactive”.
As for `COc1cccc(-n2c(C)cc(/C=C3/C(=N)N4C(=NC3=O)SN=C4S(C)(=O)=O)c2C)c1`, the Potency entry was “inactive”.
Turning to `Cc1cc(C)cc(-n2c(SCC(N)=O)nc3c(oc4ccccc43)c2=O)c1`, the Potency is 22.4 µM (active).
`Oc1nccc(SCc2ccc(Cl)cc2Cl)n1`: the Potency result was “inactive”.
To `CCOC(=O)c1cc(-c2ccccc2)nc2nc(N3CCCCC3)sc12` belongs “inactive”; to `COc1ccc(-c2cc(C(=O)NC3=NCCS3)c3ccccc3n2)cc1OC`, “inactive”.
Consider `COc1ccc(C(=O)/C=C2\Sc3ccccc3N2C)cc1`, for which the Potency entry is “inactive”.
To `COc1ccc(/C=N/NC(=O)c2[nH]c3ccc(Cl)cc3c2-c2ccccc2)c(C(=O)O)c1OC` belongs “inactive”; to `Cc1cc(C)c(C#N)c(SCC(=O)c2ccccc2)n1`, “inactive”; to `Cc1c(Br)c(=O)oc2c(Br)c(O)c(O)cc12`, “inactive”.
As to `CC1(C(=O)OCC(=O)Nc2cc(S(=O)(=O)N3CCOCC3)ccc2Cl)CC1(Cl)Cl` (stereo not given), the Potency result was “inactive”.
Regarding `O=[N+]([O-])c1ccc(Nc2ccccc2F)nc1`, the Potency entry was “inactive”.
To `C[C@H](CO)N1C[C@H](C)[C@@H](CN(C)S(=O)(=O)c2ccc(F)cc2)Oc2c(NC(=O)Nc3ccc(C(F)(F)F)cc3)cccc2C1=O` belongs 35.5 µM (active).
Regarding `CCC(C)[C@H]1CN=C(S)N1CCc1cc(C(F)(F)F)cc(C(F)(F)F)c1` (stereo not given in full), the Potency is 35.5 µM (active).
To `COc1ccccc1C(=O)CSc1ccccn1` belongs “inactive”; to `CC/N=C1/S/C(=C/c2ccc(-c3ccc(F)cc3)o2)C(=O)N1CC`, “inactive”.
In the case of `CCCN(CCC)c1ccc(/C=C/c2ccc3cc(OCC)ccc3n2)cc1`, the Potency entry is “inactive”.
To `Cc1cc(C)c2sc(N(CCCN(C)C)C(=O)c3ccc(S(=O)(=O)N(C)Cc4ccccc4)cc3)nc2c1` belongs 39.8 µM (active).
To `O=c1oc2ccc3ccccc3c2cc1-c1nnc(-c2cccs2)o1` belongs “inactive”; to `COC(=O)c1ccc(NCc2cc(O)ccc2O)cc1O`, 39.8 µM (active).
To `COc1c2c(c(OC)c3c1c(=O)c1ccccc1n3C)OCO2` belongs “inactive”; to `Cc1ccc2nc(-c3ccc(NS(=O)(=O)c4c(C)n(C)c(=O)n(C)c4=O)cc3)sc2c1`, “inactive”; to `Cc1cc(-c2ccccc2)nc2oc(C(=O)NN)c(N)c12`, “inactive”.
With `COc1cc(CNC2CCCC2)cc(Cl)c1OCc1ccccc1F`, the Potency is 28.2 µM (active).
In the case of `CC(C)N(C(=O)[C@H]1CC(CC(=O)NCc2cccc(C(F)(F)F)c2)C(=O)N2CCc3c([nH]c4ccccc34)[C@]12C)C(C)C` (stereo not given in full), the Potency is 39.8 µM (active).
As for `CCCCN=c1nc(S)n(-c2ccccc2)c(C)c1C(C)=O`, the Potency is 39.8 µM (active).
As to `CC1Cc2ccccc2N1C(=O)COC(=O)c1ccc(N(C)C)cc1` (stereo not given), the Potency entry was “inactive”.
As to `Cc1cccc(NC(=O)c2[nH]cnc2C(=O)NCCCCCNC(=O)OC(C)(C)C)c1`, the Potency was 20 µM (active).
To `COc1ccc(C2C3=C(O)CC(C)(C)CC3=Nc3c2c(=O)n(C)c(=O)n3C)cc1OC` (stereo not given) belongs “inactive”; to `CCCn1c(N)c(C(=O)CSc2nc3ccccc3s2)c(=O)[nH]c1=O`, “inactive”.
As to `CCOc1ccccc1NC(=O)COC(=O)C(Cc1ccccc1)NC(=O)c1ccco1` (stereo not given), the Potency result was “inactive”.
Regarding `CC(=O)N1c2c(cc(Br)cc2S(=O)(=O)NCc2ccc(C)cc2)CC1C` (stereo not given), the Potency result is “inactive”.
To `Nc1cccc2c1C(=O)N(C(=O)c1ccc(Cl)c(S(=O)(=O)N3CCCCCC3)c1)C2=O` belongs “inactive”.
To `Nc1c(C(=O)N/N=C/c2ccc(F)cc2)oc2nc(-c3ccccc3)cc(-c3ccco3)c12` belongs “inactive”; to `CCOc1ccccc1CNC(=O)C1CCN(c2nnc(C)c3c(C)n(-c4ccc(C)cc4)nc23)CC1`, 35.5 µM (active); to `O=C(Nc1ccc2nc(-c3ccco3)c(-c3ccco3)nc2c1)NC1CC1`, “inactive”.
For the compound `O=C(c1ccccn1)N(c1ccccc1)C1(C(=O)NC2CCCCC2)CCCCC1`, the Potency result is “inactive”.
As to `COC(=O)c1cc2c(s1)-c1cc(F)ccc1OC2`, the Potency entry is “inactive”.
As for `COc1ccc2c(c1)c(=O)oc1cc(O)ccc12`, the Potency entry is “inactive”.
In the case of `Cc1nn(-c2ccccc2)c(C)c1C(=O)OCC(=O)Nc1ccccc1Cl`, the Potency entry is “inactive”.
To `CCCCc1c(-c2cccc(Br)c2)ncn1CCc1ccccc1OC` belongs 28.2 µM (active); to `O=c1c2ccccc2oc2cc(NCCCn3ccnc3)ccc12`, “inactive”; to `COc1cc(C(=O)OCC(=O)Nc2ccc(S(=O)(=O)NC3=NCCCCC3)cc2)cc(OC)c1OC`, “inactive”.
As for `Cc1csc(N/N=C/c2ccccn2)n1`, the Potency is 28.2 µM (active).
For `O=C(NCc1nnc2c3ccccc3c(-c3ccccc3)nn12)c1ccc(Cl)cc1`, the Potency result was “inactive”.
In the case of `O=c1oc2ccccc2cc1-c1nc(-c2cccs2)cs1`, the Potency result is “inactive”.
To `COc1ccccc1C1c2c(-c3ccc(Cl)cc3)n[nH]c2C(=O)N1c1ccc(C)cc1` (stereo not given) belongs 39.8 µM (active); to `CC(=O)c1sc(N/N=C/c2ccc(C(C)C)cc2)nc1C`, “inactive”; to `Cc1cccc(C)c1Nc1c(-c2ccc(N3CCOCC3)cc2)nc2cnccn12`, “inactive”.
To `CCc1nnc(NC(=O)CSc2nc(C)c3c(c2C#N)CCCC3)s1` belongs “inactive”; to `COC(=O)C1=CN(Cc2cccs2)C=C(C(=O)OC)C1c1ccc(OC)cc1OC`, “inactive”.
For the compound `CCC(=O)Nc1sc2c(c1C(N)=O)CCN(Cc1ccccc1)C2`, the Potency result was “inactive”.
To `O=C(Cc1cccs1)N1CCN=C1SCc1ccccc1Cl` belongs “inactive”; to `O=C(CCN1CCCC1Cc1ccccc1)c1ccc2c(c1)OCCO2` (stereo not given), 31.6 µM (active).
As to `COc1cc(/C=N\NS(=O)(=O)c2ccccc2)cc(OC)c1OC`, the Potency entry was “inactive”.
With `Cc1cc(C(=O)N/N=C/c2cc(Br)cc(Br)c2OC(=O)c2cccc(F)c2)[nH]n1`, the Potency entry was “inactive”.
Take `CC(C)Oc1ccc(C(CCN)C2CCCCC2)cc1` (stereo not given): the Potency is 25.1 µM (active).
To `O=C(COc1ccc(Br)cc1)N1CCc2ccccc21` belongs “inactive”; to `COc1ccc(-n2c(-c3cccc(OC)c3)nc(=S)c3c2CCCC3)cc1`, 25.1 µM (active); to `CCCn1c(=N)c(C(=O)NCc2ccco2)cc2c(=O)n3cc(C)ccc3nc21`, “inactive”.
To `Cc1ccc(/C=N/Nc2nc3ccccc3s2)o1` belongs “inactive”; to `O=Cc1ccc(N2N=C(c3ccccc3)CC2c2ccccc2)cc1` (stereo not given), “inactive”.
Take `COc1ccc(CCNC(=O)C(=O)NCc2ccc(Cl)cc2)cc1OC`: the Potency result was “inactive”.
As to `CNC(=O)/C(C#N)=C/c1ccc(-c2nc3ccccc3s2)o1`, the Potency entry was “inactive”.
On to `O=S(=O)(c1ccccc1)N1CCN=C1SCc1cccnc1`, for which the Potency entry is “inactive”.
To `CN1CCN(c2nc(-c3ccc(Cl)cc3)nc3ccccc23)CC1` belongs “inactive”.
To `COc1cc(/C=C(\C#N)c2nc3ccccc3[nH]2)cc(Cl)c1OCc1ccccc1Cl` belongs “inactive”; to `CN(C(=O)/C=C/c1ccc([N+](=O)[O-])s1)c1ccccc1`, 33.6 µM (active).
To `Cc1ccc(C(=O)COC(=O)CCC(=O)NC2CCCCC2)cc1[N+](=O)[O-]` belongs “inactive”; to `O=[N+]([O-])c1ccc(NN=Cc2ccccc2O)nc1`, 20 µM (active).
Consider `CN(C)c1ccc(C=Cc2nccc3ccccc23)cc1`, for which the Potency entry was “inactive”.
`COc1ccccc1NC(=O)N1CCN(c2ccc3nnc(-c4ccc(F)cc4)n3n2)CC1`: the Potency is 25.1 µM (active).
As for `O=C(NCc1ccccc1Cl)c1ccc2c(=O)n(CC3CCCO3)c(=S)[nH]c2c1` (stereo not given), the Potency entry was “inactive”.
`COc1ccc(CNCCC2(C(C)C)CCOC(C)(C)C2)cc1` (stereo not given): the Potency entry was “inactive”.
As to `O=C1NC(Cc2ccc(O)cc2)c2nc3cc(F)c(F)cc3c(=O)n2-c2cc3ccccc3cc21` (stereo not given), the Potency was 35.5 µM (active).
To `CC1CCN(S(=O)(=O)c2ccc3c4c2CC(=O)N4CC(C)S3)CC1` (stereo not given) belongs 31.6 µM (active); to `COc1ccncc1-c1ccc(C2=CC(=O)CC(C)(C)C2=O)cc1`, 35.5 µM (active).
Consider `CCCSc1nsc(NC(=O)Nc2ccc(F)cc2F)n1`, for which the Potency was 31.6 µM (active).
To `CCN1CCC(O)(/C=C/c2ccc(C(C)C)cc2)C(C(=O)/C=C/c2ccc(C(C)C)cc2)C1` (stereo not given) belongs 25.1 µM (active); to `COC(=O)c1cc2c(=O)n3ccccc3nc2n(Cc2cccnc2)c1=N`, “inactive”.
With `CCc1ccccc1-n1c(C)nc2cc(C(=O)NCCc3ccc(Cl)cc3)ccc21`, the Potency is 44.7 µM (active).
To `CNC(=O)c1ccc(-c2sc3nc(N4CCOCC4)c4c(c3c2N)CCCC4)o1` belongs “inactive”.
In the case of `CCO/C=C1/C(=O)N(c2ccccc2OC)C(=O)c2ccccc21`, the Potency entry is “inactive”.
Turning to `N#C/C(=C\c1c(N2CCOCC2)nc2ccccn2c1=O)C(=O)NC1CCS(=O)(=O)C1` (stereo not given), the Potency result is “inactive”.
To `COc1cccc(CNn2cnnc2)c1O` belongs “inactive”; to `O=C(CN(c1ccc(Br)cc1)S(=O)(=O)c1ccc(Cl)c([N+](=O)[O-])c1)NCC1CCCO1` (stereo not given), 31.6 µM (active).
To `S=C(c1ccc(-c2ccc(Br)cc2)o1)N1CCCCC1` belongs “inactive”.
To `COc1ccccc1NC(=O)Nc1nc(C(N)Cc2ccc(C(F)(F)F)cc2)cs1` (stereo not given) belongs 39.8 µM (active); to `CCn1c(C)nc2cc(C(=O)N/N=C(\C)c3ccccc3O)ccc21`, “inactive”.
On to `O=C(Nc1cccc(OC(F)(F)F)c1)C1Cc2c(-c3ccc4c(c3)OCO4)ccnc2O1` (stereo not given), for which the Potency is 39.8 µM (active).
In the case of `COc1ccc(CCNC(=O)CSc2cn(CCNC(=O)c3cccc(C(F)(F)F)c3)c3ccccc23)cc1OC`, the Potency is 22.4 µM (active).
As to `COc1ccc2c(Cl)c(C(=O)N/N=C3\CCCC(=O)C3)sc2c1`, the Potency result was “inactive”.
Regarding `Cc1ccccc1OCC(=O)N(Cc1ccco1)c1c(N)n(Cc2ccccc2)c(=O)[nH]c1=O`, the Potency entry was “inactive”.
`CN(C(=O)COC(=O)c1cc(-c2ccc(Cl)s2)nc2ccccc12)C1CCS(=O)(=O)C1` (stereo not given): the Potency entry is “inactive”.
To `C#CCNC(=O)C(C)c1ncc(C(F)(F)F)cc1Cl` (stereo not given) belongs “inactive”.

For the origin of these results see ChEMBL document CHEMBL1201862, “PubChem BioAssay data set” (2004).
